Screening results as filed in PubChem.
DRD3 agonist = activates the human D3 dopamine receptor. D3R DiscoveRx beta-arrestin cells, luminescence, 90 min. max activation, %. 410,000 compounds, 0.58% hits; in the data active = max activation above about 30%
Target sequence (P35462 whole entry, looked up): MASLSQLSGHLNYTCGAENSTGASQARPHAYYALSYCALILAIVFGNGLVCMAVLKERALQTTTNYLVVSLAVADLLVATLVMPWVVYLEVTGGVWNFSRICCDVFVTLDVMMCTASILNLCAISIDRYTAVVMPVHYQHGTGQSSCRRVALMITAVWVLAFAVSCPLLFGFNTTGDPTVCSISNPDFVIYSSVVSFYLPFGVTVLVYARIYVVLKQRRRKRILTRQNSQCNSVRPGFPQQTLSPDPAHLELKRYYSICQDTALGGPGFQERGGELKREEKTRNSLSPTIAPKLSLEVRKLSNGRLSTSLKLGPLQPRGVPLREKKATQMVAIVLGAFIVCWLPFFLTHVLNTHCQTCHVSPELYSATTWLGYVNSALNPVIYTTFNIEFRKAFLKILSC
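Cells at 1500/well, incubated overnight, then treated with pinned compounds (dopamine as control) for 90 min at 37 degrees C. DiscoveRx reagent added for 30 - 60 minutes at room temperature; luminescence read.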
D3 antag = D3 dopamine receptor (human) antagonism; D3R cells, DiscoveRx beta-arrestin luminescence, antagonist mode; hits give low values; max response, negative = inhibition, %; 360,000 compounds, 2.5% hits; in the data active = max response below about -50%; inconclusive = no clear call, values can overlap the other calls
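Cells plated overnight at 1500 cells/well, then exposed to library compounds with dopamine controls for 90 minutes at 37 degrees C. DiscoveRx reagent added for 30–60 minutes at room temperature; luminescence read, quantitative HTS format.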
Chronic BCR inh = inhibitors of chronic active B-cell receptor signaling; ABC-DLBCL IkBa-CBG/CBR reporter, luminescence ratio, 4 h; Potency, µM (doses to about 46.1 µM), actives largely listed as inhibitors; 340,000 compounds, 0.05% hits; AID 493014; active = well fitted inhibition curve with a large enough effect in the signal ratio, with a control signal flat, not every such curve was filed as active; inconclusive = small, poorly fitted or top-dose-only effect, or effect the other way, or a change in a side signal; the % refers to the signal ratio
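Compounds up to 46 uM were incubated four hours with TMD8 cells whose green CBG68 luciferase is fused to IkappaBalpha; red CBR luminescence normalised the signal, and concentration-effect curves were fitted to fusion, red and ratio data.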
D1 antagonist = antagonists of human D1 dopamine receptor | P21728 | HEK293 TREx D1 cells, calcium flux, dopamine EC80; hits give low values | activity change, negative = inhibition, % at 10 µM | 360,000 compounds, 3.2% hits | AID 504652; in the data active = activity change below about -30%
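HEK293 T-REx cells expressing inducible, force-coupled D1 receptor; no-wash Ca dye, 30–90 min RT. Cmpd → 180 s read at 1 Hz → EC80 DA → 180 s read.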
D1 potentiator = potentiators of human D1 dopamine receptor; HEK293 TREx D1 cells, calcium flux, dopamine EC20 potentiation; potentiation, % at 10 µM; 360,000 compounds, 0.036% hits; AID 504651; in the data active = potentiation above about 30%
D1 agonist = human D1 receptor agonism. P21728. HEK293 T-REx D1 cells, calcium flux, agonist mode. activation, % at 2 µM. 360,000 compounds, 1% hits; in the data active = activation above about 30%
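Inducible HEK293 T-REx D1 cells, force-coupled to calcium signalling, were plated at 4000 cells/well with tetracycline and held overnight at 30 C. After no-wash calcium dye loading, compound-evoked calcium rise over 180 s flagged agonists.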
Large screens that a line does not name were inactive. Shown are actives, neighbours in structure and some others; about 6% of the full set was active somewhere.

CCCCn1c(N)c(N(CC(C)C)C(=O)Cn2c(=O)oc3ccccc32)c(=O)[nH]c1=O	D1 antagonist -44
CCN1CCc2c(sc(NC(=O)c3ccc(S(=O)(=O)N4CCCC(C)C4)cc3)c2C(=O)OC)C1 (stereo unspecified)	Chronic BCR inh inconclusive (no result: D3 antag)
CCCCCC(=O)N/N=C/c1cccs1	Chronic BCR inh inconclusive, D1 antagonist -47.4
O=C(C1=C[C@H](c2ccc(Br)cc2)C[C@H](OCCCCO)O1)N1CCN(Cc2ccccc2)CC1	D1 antagonist -30
COc1ccc(-c2nc3c4ccccc4ccn3c2Cc2ccsc2)cc1OC	none (no result: Chronic BCR inh, D1 antagonist, D1 potentiator, D1 agonist)
CCc1cc2cccc(C)c2nc1SCC(=O)c1ccc(NC(C)=O)cc1	DRD3 agonist 81
COc1ccc(Cc2nnc(SCC(=O)Nc3ccc(C)cc3C)[nH]c2=O)cc1	none
COC(=O)c1ccc(Cn2c(C)c(C(=O)NCc3cccc([N+](=O)[O-])c3)sc2=O)o1	none (no result: Chronic BCR inh, D1 antagonist, D1 potentiator, D1 agonist)
N#Cc1ccc(C(=O)NC(=S)N2CCOCC2)cc1	none (no result: D1 antagonist, D1 potentiator, D1 agonist)
Cc1ccn2c(CNCCn3nc(C)cc3C)c(C(=O)N3CCCCCC3)nc2c1	Chronic BCR inh inconclusive
CCc1ccc(-n2c(=O)c3c(C)c(C(=O)N(C)C)sc3n(CC(=O)NCC3CCCO3)c2=O)cc1 (stereo unspecified)	none
COCCCNC(=O)c1ccc(N2CCOCC2)c(NS(=O)(=O)c2ccc(OC)cc2)c1	D3 antag -73
COCCNC(=O)C1CCCN(C(=O)COc2ccc(Cl)cc2Cl)CC1 (stereo unspecified)	none (no result: Chronic BCR inh, D1 antagonist, D1 potentiator, D1 agonist)
CCc1ccc(/C(C)=N/NC(=O)c2ccccn2)cc1	Chronic BCR inh inconclusive
COCCNC(=O)c1c(NC(=O)c2cc(=O)c3cc(C)cc(C)c3o2)sc2c1CCCC2	none (no result: D3 antag, Chronic BCR inh)
COC(=O)Cc1cc(=O)n2[nH]c(C)nc2n1	Chronic BCR inh inconclusive
CCN1CCN(CC(O)COc2ccc(C)c(C)c2)CC1 (stereo unspecified)	none
CN(CC(=O)Nc1ccc(F)c(F)c1F)C(=O)CCN1C(=O)C2CC=CCC2C1=O (stereo unspecified)	none (no result: Chronic BCR inh, D1 antagonist, D1 potentiator, D1 agonist)
COc1ccc(C2CC=C(C(C)=O)CN2S(=O)(=O)c2ccc(C)cc2)cc1 (stereo unspecified)	none (no result: Chronic BCR inh, D1 antagonist, D1 potentiator, D1 agonist)
Cc1cc(=O)n2nc(N3CCCC(C(=O)NCCc4ccc(Cl)cc4)C3)sc2n1 (stereo unspecified)	D3 antag inconclusive, D1 antagonist -35
COc1ccc(S(=O)(=O)N2CCC3CC2c2c(-c4ccc(C(F)(F)F)cc4)cccc23)cc1 (stereo unspecified)	DRD3 agonist 52 (no result: Chronic BCR inh, D1 antagonist, D1 potentiator, D1 agonist)
O=C(c1cccc(F)c1)N1CCCN(C(=O)c2cccc(F)c2)CC1	D1 antagonist -81
Cc1ccc(C(=O)N/C(=C/c2ccc(N(C)C)cc2)C(=O)NCC2CCCO2)cc1 (stereo unspecified)	DRD3 agonist 35
CC(=O)N1CCN(CC(C)(C)NS(=O)(=O)c2ccccc2)CC1	none (no result: D1 antagonist, D1 potentiator, D1 agonist)
CCOC(=O)Cn1c(=O)oc2cc(S(=O)(=O)N3CCN(c4cccc(C)c4C)CC3)ccc21	none (no result: D3 antag, Chronic BCR inh)
COC(=O)c1cc2ccsc2n1CC(=O)Nc1cc(C)cc(C)c1	D3 antag -74, Chronic BCR inh inconclusive
CN1C(=O)NC(c2ccc(C(F)(F)F)cc2)C2=C1CC(C)(C)CC2=O (stereo unspecified)	D1 agonist 32
Cc1nc(C)c(-c2ccc(SCC(=O)Nc3ccc(Cl)c(Cl)c3)nn2)s1	none (no result: D3 antag, Chronic BCR inh)
CC(C(=O)Nc1cc(Cl)cc(Cl)c1)N1CCCC1 (stereo unspecified)	D3 antag -110, D1 agonist 33
COCCn1c(C)cc(C(=O)CSc2nc(C)nc3sc4c(c23)CCC4)c1C	DRD3 agonist 54.4 (no result: Chronic BCR inh, D1 antagonist, D1 potentiator, D1 agonist)
Cn1c2ccc(F)cc2c2nnc(SCC(=O)Nc3cccc(O)c3)nc21	DRD3 agonist 34, Chronic BCR inh inconclusive
COc1ccccc1CNC(=O)C1CCN(c2nc3ccc(Cl)cc3[nH]2)CC1	D1 antagonist -74 (no result: D3 antag, Chronic BCR inh)
O=c1ccc2ccc(O)cc2o1	none (no result: Chronic BCR inh, D1 antagonist, D1 potentiator, D1 agonist)
Cc1ccc(S(=O)Cc2ccc(C(=O)NC3CCCCCC3)o2)cc1 (stereo unspecified)	none (no result: D3 antag, Chronic BCR inh)
